Compounds with a hit are over-represented: about 7.1% of the library has one in this group of screens.
S2 tox = reduces viability in counter-screen for ATXN expression inhibitors; S2 cells (HEK-293 line with an ATXN2-luciferase reporter) viability, CellTiter-Fluor protease fluorescence, 24 h; Potency, µM (doses to about 56.7 µM), usual class: cytotoxic; 0.49% of 400,000 active; AID 651635; also: potency is read from the fitted curve at half-maximal effect; nearly all actives have a fitted effect of over 40% in size
PINK1 modulator = changes PINK1 expression | PINK1 immunofluorescence, high-content cytometry, 24 h | Potency, µM (top dose mostly 76.6 µM), for inactives: top-dose activation (PINK1 increase), usual class: activators | 0.2% of 410,000 active; active = well fitted activation curve with a large enough effect; inconclusive = small, poorly fitted or top-dose-only effect; cell line not stated here; also: potency is read from the fitted curve at half-maximal effect; % of control where 0% means no effect; nearly all actives have a fitted effect of over 65% in size
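Stable cell line treated 24 h with compounds at 5 concentrations (CCCP controls), then fixed and immunostained for PINK1 plus nuclear and cell stains; PINK1 immunofluorescence quantified by laser-scanning microplate cytometry.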
MCF10A rerep = DNA re-replication induction in MCF 10a cells; Potency, µM (series often up to 46.1 µM), without a hit: top-dose activity, positive = re-replication, actives largely listed as activators; MCF 10A DNA re-replication, Hoechst nuclear intensity, 48 h; 2.9% of 350,000 active; also: potency is read from the fitted curve at half-maximal effect; % of control where 0% means no effect; nearly all actives have a fitted effect of over 50% in size
ATXN2 expr inh = reduces ATXN2 reporter expression in HEK-293 cells. HEK-293 ATXN2-luciferase reporter, luminescence, 24 h. Potency, µM (titrated, usually from 57 µM), without a hit: at the top dose activity change, negative = inhibition, usual class: inhibitors. 0.72% of 360,000 active. AID 1745845; also: potency is read from the fitted curve at half-maximal effect; % is scaled to controls: 0 for no effect and ±100 for the full control effect; nearly all actives have a fitted effect of over 55% in size
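ATXN2-luciferase reporter cells (luciferase flanked by upstream and downstream ATXN2 gene portions) were treated 24 h at 37 °C with compounds at up to 57 uM. SteadyGlo luminescence gave expression; GF-AFC fluorescence gave viability.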
IL1B secr inh = inflammasome signaling inhibition, IL-1 beta readout; 4.7% of 360,000 active; THP-1 LPS/ATP IL-1B secretion, AlphaLISA, 16 h; active compounds read low; activity change, % at 57.5 µM; in the data active = activity change below about -50%; inconclusive = mostly about -30% to -49%; also: % is scaled to controls: 0 for no effect and ±100 for the full control effect
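Secreted IL-1B measured by AlphaLISA bead assay after 16 h compound exposure of THP-1 cells; compounds (final up to 57.5 uM) added 1 h before LPS (250 ng/mL) and ATP (1.25 mM) stimulation; lower signal means less secretion.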
SW480 rereplic = induces DNA re-replication in SW480 colon adenocarcinoma cells; SW480 DNA re-replication, Hoechst DNA content imaging, 48 h; Potency, µM (top dose mostly 46.1 µM), for the others: at the top dose re-replication activation, usual class: activators; 1.8% of 340,000 active; also: potency is read from the fitted curve at half-maximal effect; % of control where 0% means no effect; nearly all actives have a fitted effect of over 55% in size
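First, 250 cells per well were seeded. Next, compound or vehicle (23 nL) was pinned in, plates sat 48 hr at 37 C. Finally Hoechst was added for 40 min before fluorescence scanning.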
* hit, by the source's call; [ ] = remark or other dose. Unless noted, calls follow the shape of the dose curve; as a rule, active = well fitted curve in the direction sought with a large enough effect; inconclusive = small, poorly fitted or top-dose-only effect, or another doubt; inactive = no such curve, though single readings can be large; an effect the other way counts as inactive or inconclusive.

Screening Cc1nc2ccccc2n1Cc1ccc(Br)cc1 returned S2 tox inactive, PINK1 modulator -0.8%, MCF10A rerep -1.6%, ATXN2 expr inh inconclusive, IL1B secr inh -63.4* and SW480 rereplic -2.1%.
CCOc1cccc(CC(=O)N2CCc3c([nH]c4ccccc34)C2c2ccc(C)cc2)c1OCC (centres undefined) was read as PINK1 modulator 0.1%.
Screening CCCCCc1ccc(OCCCC[n+]2ccc(C)cc2)c(CCCCC)c1 returned S2 tox inconclusive, PINK1 modulator -1.8%, MCF10A rerep 27.8%, ATXN2 expr inh -31.7%[11.3 µM], IL1B secr inh -99.8* and SW480 rereplic 20.7%.
Screening CCCCOc1ccccc1C1C(C(=O)OC)=CN(CC)C=C1C(=O)OC returned PINK1 modulator 5.2%, MCF10A rerep inconclusive, ATXN2 expr inh -3.7%, IL1B secr inh -25.6 and SW480 rereplic 11.6µM*.
Screening COc1ccc(Oc2c(Cl)cnn(-c3ccc(F)cc3)c2=O)cc1 returned S2 tox inactive, PINK1 modulator -1.6%, MCF10A rerep 22.5%, ATXN2 expr inh -22.5%, IL1B secr inh -112.1* and SW480 rereplic inconclusive.
Cc1ccc(C2CC(=O)Nc3cc4c(cc32)OCCO4)cc1Br (centres undefined) was read as S2 tox inactive, PINK1 modulator 2.2% and ATXN2 expr inh -17.6%.
O=C(Nc1ccncc1)Nc1cc(Cl)ccc1Cl was read as S2 tox inactive, PINK1 modulator 1.7%, MCF10A rerep -1.1%, ATXN2 expr inh -26.2%, IL1B secr inh -54.0* and SW480 rereplic inconclusive.
`Cc1cccc2nc(CSc3nc4ccccc4[nH]3)cn12` gave S2 tox inactive, PINK1 modulator -0.8%, MCF10A rerep -3.6%, ATXN2 expr inh 10.6%, IL1B secr inh -66.5* and SW480 rereplic -3.7%.
`COc1cc2nc(N3CCOCC3)nc(NC3CCN(Cc4ccccc4)CC3)c2cc1OC` gave PINK1 modulator 7.2%.
`C=Cc1ncc(OC)c2c1[nH]c1ccccc12` gave PINK1 modulator -1.3%, MCF10A rerep inconclusive, ATXN2 expr inh inconclusive, IL1B secr inh -107.2* and SW480 rereplic inconclusive.
For Cc1ccc(NC(=O)c2ncn(CCCN3CCN(Cc4cccc5ccccc45)CC3)n2)cc1C the results were S2 tox 31.6µM*, PINK1 modulator -1.2%, MCF10A rerep inconclusive, ATXN2 expr inh inconclusive, IL1B secr inh -51.9* and SW480 rereplic -4.6%.
Screening C#CCNC(=O)C1=C[C@H](c2csc3ccccc23)C[C@H](OCc2ccc(CO)cc2)O1 returned S2 tox inconclusive, PINK1 modulator -1.5%, MCF10A rerep 2.06µM*, ATXN2 expr inh inconclusive, IL1B secr inh -27.7 and SW480 rereplic inconclusive.
For COCCNC(=O)/C(C#N)=C/c1ccc(SC)cc1 the results were S2 tox inactive, PINK1 modulator -1.1%, MCF10A rerep 12.2%, ATXN2 expr inh 13.4%, IL1B secr inh inconclusive and SW480 rereplic -11.2%.
`CCn1nc(NC(=O)c2ccncc2)c2cc3cccc(C)c3nc21` gave S2 tox inactive, PINK1 modulator inconclusive, MCF10A rerep 29.3%, ATXN2 expr inh -1.1%, IL1B secr inh -17.4 and SW480 rereplic -2.8%.
For COc1ccc(OC)c(NC(=O)Cn2c(=O)c3cccn3c3ccccc32)c1 the results were PINK1 modulator 0.4%.
COc1cc(/C=C2\SC(=S)N(CCC(=O)NC3CCCC3)C2=O)cc(OC)c1OC was read as S2 tox inactive, PINK1 modulator 2.3%, MCF10A rerep 7.9%, ATXN2 expr inh 7.0%, IL1B secr inh inconclusive and SW480 rereplic 1.2%.
For COc1cccc(C(=O)N2CCN(Cc3cc(Br)ccc3OC)CC2)c1 the results were S2 tox inactive, PINK1 modulator -0.1%, MCF10A rerep -3.0%, ATXN2 expr inh -12.8%, IL1B secr inh -51.4* and SW480 rereplic 0.7%.
Cc1ccc2c(c1)C(=O)OC(C(=O)Nc1ccc(C(=O)O)cc1)C2 (centres undefined) was read as S2 tox inactive, PINK1 modulator -1.3% and ATXN2 expr inh 7.1%.
Screening CCOCCCn1c(=N)c(C(=O)NCC2CCCO2)cc2c(=O)n3cccc(C)c3nc21 (centres undefined) returned PINK1 modulator 2.6% and ATXN2 expr inh -10.0%.
O=C(NCCCN1CCOCC1)c1cnn(-c2ncc3c(n2)-c2ccccc2CC3)c1C1CC1 was read as S2 tox inactive and PINK1 modulator 0.0%.
Screening CC[C@H](C)[C@@H]1NC(=O)[C@@H](CC(C)C)NC(=O)[C@H](C(C)C)NC(=O)[C@H]2CSSC[C@H](NC1=O)C(=O)N2 returned S2 tox inconclusive, PINK1 modulator -1.3%, ATXN2 expr inh 0.794µM* and IL1B secr inh -115.5*.
`CN(C)CCNc1nc2sc3c(c2c(=O)n1Cc1ccccc1)CCCCC3` gave S2 tox inconclusive, PINK1 modulator -3.0%, MCF10A rerep 18.4µM*, ATXN2 expr inh inconclusive, IL1B secr inh -95.7* and SW480 rereplic 16.4%.
COc1ccc(OC)c(S(=O)(=O)N2CCC3(CC2)OCCN3S(=O)(=O)c2ccccc2)c1 was read as S2 tox inactive, PINK1 modulator -0.1%, MCF10A rerep 13.0%, ATXN2 expr inh -3.1%, IL1B secr inh 14.6 and SW480 rereplic inconclusive.
O=c1c(-c2ccc(Cl)cc2)nc2cnc(N3CCNCC3)nc2n1-c1ccccc1 was read as PINK1 modulator 0.1%.
CCN(CC)CCNC(=O)c1sc2ncccc2c1-n1cccc1 was read as S2 tox inactive, PINK1 modulator 0.0% and ATXN2 expr inh 5.8%.
Cc1cccc(C)c1NC(=O)c1nc(S(=O)(=O)Cc2ccccc2F)ncc1Cl was read as PINK1 modulator 1.5%.
Screening O=C(c1ccc2c(c1)OCO2)c1ccc[nH]1 returned S2 tox inactive, PINK1 modulator 0.3% and IL1B secr inh -10.8.
For c1ccc(COc2ncnc3c2ncn3CCCN2CCN(Cc3cccc4ccccc34)CC2)cc1 the results were S2 tox inconclusive, PINK1 modulator -1.4%, ATXN2 expr inh 22.4µM* and IL1B secr inh -3.9.

Screens from PubChem BioAssay.
